What all share (experiment): DAPPL (digital affinity profiling via proximity ligation, sequencing); 10 mM Tris-HCl pH 7.5, 50 mM NaCl, 1 mM DTT, 4% glycerol, room temperature, 30 min; GST-TFs on glutathione beads, 16-mer random dsDNA library, 0.1% formaldehyde crosslink after washing; high values mean tight binding
Test [1] has as its target T1, FEV (Homo sapiens, UniProt Q99581 1-238).
T1 sequence: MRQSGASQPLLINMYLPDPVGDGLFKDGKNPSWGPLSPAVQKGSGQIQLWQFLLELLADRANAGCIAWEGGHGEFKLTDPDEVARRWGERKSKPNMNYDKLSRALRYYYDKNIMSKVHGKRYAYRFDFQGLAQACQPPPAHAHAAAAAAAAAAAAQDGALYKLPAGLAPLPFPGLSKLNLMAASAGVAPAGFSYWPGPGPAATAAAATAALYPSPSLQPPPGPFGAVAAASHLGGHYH
Conditions: protein: recombinant; tags: N-terminal GST; dsDNA, one strand shown. The procedure, abridged: (§1)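 Binding signal is each hexamer's read frequency for a factor divided by its frequency in the tag-only sample. The factors were GST-fused human transcription factors from yeast, captured on glutathione beads, DNA-barcoded and pooled with that sample. Pools were incubated with 200 nmole of a random double-stranded 16-mer DNA library in Tris/NaCl/DTT/glycerol buffer at room temperature for 30 min, then washed, crosslinked with 0.1% formaldehyde, proximity-ligated with BsaI/T4 ligase (1 h, 37 °C), PCR-amplified and sequenced on an Illumina NextSeq500.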

Test [2] addresses ETV5 (Homo sapiens, UniProt P41161 1-510). The conditions noted are these: protein: recombinant; tags: N-terminal GST; dsDNA, one strand shown. The procedure, abridged: as §1
Test [3] deals with HSF1 (Homo sapiens, UniProt Q00613 1-529). Conditions: protein: recombinant; tags: N-terminal GST; chain copies: 3; dsDNA, one strand shown. In outline: as §1
For test [4], the target named is T2, SPIC (Homo sapiens, UniProt Q8N5J4 1-248).
T2 sequence: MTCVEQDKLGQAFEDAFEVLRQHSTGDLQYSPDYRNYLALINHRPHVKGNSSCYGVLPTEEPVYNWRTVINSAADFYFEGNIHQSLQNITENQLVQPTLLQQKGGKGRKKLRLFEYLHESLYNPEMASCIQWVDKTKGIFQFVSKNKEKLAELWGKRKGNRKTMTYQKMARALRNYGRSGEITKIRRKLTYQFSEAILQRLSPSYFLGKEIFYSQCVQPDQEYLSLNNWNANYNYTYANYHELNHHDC
Conditions: protein: recombinant; tags: N-terminal GST; dsDNA, one strand shown. The procedure, abridged:
as §1

Test [5] deals with ELF4 (Homo sapiens, UniProt Q99607 1-663). Conditions: protein: recombinant; tags: N-terminal GST; dsDNA, one strand shown. The procedure, abridged: as §1
Test [6] has as its target T3, ELK4 (Homo sapiens, UniProt P28324-2 1-405).
T3 sequence: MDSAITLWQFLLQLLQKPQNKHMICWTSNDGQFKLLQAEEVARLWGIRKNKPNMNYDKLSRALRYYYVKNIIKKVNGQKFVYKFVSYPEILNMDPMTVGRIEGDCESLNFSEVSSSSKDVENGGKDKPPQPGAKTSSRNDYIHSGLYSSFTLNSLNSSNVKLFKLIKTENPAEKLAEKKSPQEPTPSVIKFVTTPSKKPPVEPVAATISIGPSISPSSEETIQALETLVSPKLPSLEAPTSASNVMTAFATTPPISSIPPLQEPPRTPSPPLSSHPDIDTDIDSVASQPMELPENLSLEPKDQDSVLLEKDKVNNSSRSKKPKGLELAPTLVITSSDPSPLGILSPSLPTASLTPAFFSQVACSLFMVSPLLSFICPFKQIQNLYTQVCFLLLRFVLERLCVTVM
Conditions: protein: recombinant; tags: N-terminal GST; dsDNA, one strand shown. The procedure, abridged:
as §1

In test [7] the target is T4, ETV2 (Homo sapiens, UniProt O00321 1-342).
T4 sequence: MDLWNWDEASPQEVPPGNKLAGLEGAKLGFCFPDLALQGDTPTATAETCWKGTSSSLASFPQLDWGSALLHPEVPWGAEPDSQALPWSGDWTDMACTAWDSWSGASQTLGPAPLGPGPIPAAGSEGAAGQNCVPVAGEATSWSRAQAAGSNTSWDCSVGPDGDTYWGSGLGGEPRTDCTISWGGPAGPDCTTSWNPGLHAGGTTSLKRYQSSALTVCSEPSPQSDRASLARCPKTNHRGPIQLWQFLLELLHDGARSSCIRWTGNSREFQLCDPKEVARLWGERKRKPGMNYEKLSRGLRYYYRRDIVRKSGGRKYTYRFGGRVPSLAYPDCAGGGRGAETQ
The conditions noted are these: protein: recombinant; tags: N-terminal GST; dsDNA, one strand shown. In outline: as §1

Test [8] deals with T5, ELF3 (Homo sapiens, UniProt P78545 1-371).
T5 sequence: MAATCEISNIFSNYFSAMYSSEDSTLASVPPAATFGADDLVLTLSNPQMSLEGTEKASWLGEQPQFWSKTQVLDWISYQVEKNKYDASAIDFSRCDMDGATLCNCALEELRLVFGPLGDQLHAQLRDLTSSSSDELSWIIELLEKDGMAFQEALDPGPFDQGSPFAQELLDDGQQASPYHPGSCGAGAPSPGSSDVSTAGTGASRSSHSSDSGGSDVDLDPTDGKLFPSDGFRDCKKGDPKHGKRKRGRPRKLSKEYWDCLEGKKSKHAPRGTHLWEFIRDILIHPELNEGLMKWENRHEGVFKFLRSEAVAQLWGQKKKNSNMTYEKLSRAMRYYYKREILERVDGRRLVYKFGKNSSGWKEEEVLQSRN
Conditions: protein: recombinant; tags: N-terminal GST; dsDNA, one strand shown. The procedure, abridged:
as §1

Test [9] deals with CRX (Homo sapiens, UniProt O43186 1-299). The conditions noted are these: protein: recombinant; tags: N-terminal GST; dsDNA, one strand shown. In outline:
as §1

The target of test [10] is ETV1 (Homo sapiens, UniProt P50549 1-477). Conditions: protein: recombinant; tags: N-terminal GST; dsDNA, one strand shown. In outline: as §1
In test [11] the target is T6, ERF (Homo sapiens, UniProt P50548 1-548).
T6 sequence: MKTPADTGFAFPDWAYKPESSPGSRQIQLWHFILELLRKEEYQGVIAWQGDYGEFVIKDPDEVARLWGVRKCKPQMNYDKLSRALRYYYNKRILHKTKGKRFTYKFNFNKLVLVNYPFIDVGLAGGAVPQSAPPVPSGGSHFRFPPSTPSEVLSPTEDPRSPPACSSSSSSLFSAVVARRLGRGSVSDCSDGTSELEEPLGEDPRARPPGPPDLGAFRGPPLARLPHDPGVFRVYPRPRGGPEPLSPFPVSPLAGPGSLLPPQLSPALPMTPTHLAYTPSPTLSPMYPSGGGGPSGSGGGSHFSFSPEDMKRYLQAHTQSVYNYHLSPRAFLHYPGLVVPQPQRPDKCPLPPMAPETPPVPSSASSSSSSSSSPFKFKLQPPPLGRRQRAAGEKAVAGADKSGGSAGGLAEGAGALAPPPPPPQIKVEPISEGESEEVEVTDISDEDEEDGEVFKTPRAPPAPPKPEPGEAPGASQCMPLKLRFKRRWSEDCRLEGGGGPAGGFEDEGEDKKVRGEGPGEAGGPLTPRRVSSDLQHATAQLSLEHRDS
The conditions noted are these: protein: recombinant; tags: N-terminal GST; dsDNA, one strand shown. In outline: as §1

Test [12] addresses T7, ETV3L (Homo sapiens, UniProt Q6ZN32 1-361).
T7 sequence: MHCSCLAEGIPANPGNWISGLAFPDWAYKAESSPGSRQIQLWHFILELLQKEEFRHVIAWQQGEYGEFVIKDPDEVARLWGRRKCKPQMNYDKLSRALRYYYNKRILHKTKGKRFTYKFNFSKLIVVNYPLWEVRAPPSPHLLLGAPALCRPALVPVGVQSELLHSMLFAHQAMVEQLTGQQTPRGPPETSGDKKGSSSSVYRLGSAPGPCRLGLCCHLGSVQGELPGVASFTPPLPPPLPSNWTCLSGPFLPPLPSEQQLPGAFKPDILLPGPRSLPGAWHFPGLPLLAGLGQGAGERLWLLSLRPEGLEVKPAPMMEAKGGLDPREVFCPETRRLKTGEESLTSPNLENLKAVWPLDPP
Conditions: protein: recombinant; tags: N-terminal GST; dsDNA, one strand shown. In outline:
as §1

In test [13] the target is T8, ETS2 (Homo sapiens, UniProt P15036 1-469).
T8 sequence: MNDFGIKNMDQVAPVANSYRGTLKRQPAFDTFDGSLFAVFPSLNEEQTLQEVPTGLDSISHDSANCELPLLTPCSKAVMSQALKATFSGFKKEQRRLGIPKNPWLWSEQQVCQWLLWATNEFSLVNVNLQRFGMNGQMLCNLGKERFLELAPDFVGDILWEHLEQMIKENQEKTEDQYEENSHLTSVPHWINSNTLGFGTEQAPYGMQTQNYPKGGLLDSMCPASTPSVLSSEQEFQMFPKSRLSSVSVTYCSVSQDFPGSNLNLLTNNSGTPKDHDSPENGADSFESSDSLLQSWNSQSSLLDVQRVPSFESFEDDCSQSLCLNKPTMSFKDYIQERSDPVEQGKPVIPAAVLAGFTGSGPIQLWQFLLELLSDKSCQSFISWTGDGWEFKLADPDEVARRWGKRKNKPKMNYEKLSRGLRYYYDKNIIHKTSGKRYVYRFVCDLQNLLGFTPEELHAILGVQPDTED
The conditions noted are these: protein: recombinant; tags: N-terminal GST; dsDNA, one strand shown. The procedure, abridged:
as §1

In test [14] the target is T9, SPDEF (Homo sapiens, UniProt O95238 1-335).
T9 sequence: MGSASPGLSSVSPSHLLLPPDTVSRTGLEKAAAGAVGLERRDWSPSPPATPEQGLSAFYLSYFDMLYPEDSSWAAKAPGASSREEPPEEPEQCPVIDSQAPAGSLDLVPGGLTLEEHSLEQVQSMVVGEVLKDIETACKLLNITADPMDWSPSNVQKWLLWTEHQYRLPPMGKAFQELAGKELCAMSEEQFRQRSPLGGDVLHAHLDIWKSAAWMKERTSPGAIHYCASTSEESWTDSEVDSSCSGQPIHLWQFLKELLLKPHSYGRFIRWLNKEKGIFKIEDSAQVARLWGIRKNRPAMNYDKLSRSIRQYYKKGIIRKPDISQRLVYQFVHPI
The conditions noted are these: protein: recombinant; tags: N-terminal GST; dsDNA, one strand shown. In outline: as §1

Test [15] concerns the target T10, ETV7 (Homo sapiens, UniProt Q9Y603 1-341).
T10 sequence: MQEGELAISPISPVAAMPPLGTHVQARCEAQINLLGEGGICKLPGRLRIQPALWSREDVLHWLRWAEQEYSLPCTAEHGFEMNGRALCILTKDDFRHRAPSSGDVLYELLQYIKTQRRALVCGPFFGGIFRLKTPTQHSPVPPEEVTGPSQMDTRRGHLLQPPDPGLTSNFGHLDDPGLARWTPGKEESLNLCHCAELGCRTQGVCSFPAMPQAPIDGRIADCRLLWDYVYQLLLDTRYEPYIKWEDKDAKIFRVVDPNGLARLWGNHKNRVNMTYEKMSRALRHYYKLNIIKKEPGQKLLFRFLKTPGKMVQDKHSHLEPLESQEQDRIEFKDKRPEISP
The conditions noted are these: protein: recombinant; tags: N-terminal GST; dsDNA, one strand shown. In outline: as §1

Test [16] addresses T11, ELF5 (Homo sapiens, UniProt Q9UKW6-2 1-255).
T11 sequence: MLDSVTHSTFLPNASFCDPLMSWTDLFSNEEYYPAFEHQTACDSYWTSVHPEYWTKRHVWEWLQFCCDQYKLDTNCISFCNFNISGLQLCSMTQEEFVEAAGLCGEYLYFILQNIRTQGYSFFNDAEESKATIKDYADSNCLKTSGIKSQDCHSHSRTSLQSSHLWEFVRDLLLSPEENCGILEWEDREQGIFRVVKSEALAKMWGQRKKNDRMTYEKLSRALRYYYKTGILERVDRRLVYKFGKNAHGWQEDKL
The conditions noted are these: protein: recombinant; tags: N-terminal GST; dsDNA, one strand shown. In outline:
as §1

Test [17] concerns the target T12, ETV3 (Homo sapiens, UniProt P41162-2 1-143).
T12 sequence: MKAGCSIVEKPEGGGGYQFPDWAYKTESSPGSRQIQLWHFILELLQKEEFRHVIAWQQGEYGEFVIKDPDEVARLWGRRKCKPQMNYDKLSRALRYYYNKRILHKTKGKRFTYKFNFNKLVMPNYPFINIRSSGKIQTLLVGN
The conditions noted are these: protein: recombinant; tags: N-terminal GST; dsDNA, one strand shown. The procedure, abridged: as §1

For test [18], the target named is ETV6 (Homo sapiens, UniProt P41212 1-452). The conditions noted are these: protein: recombinant; tags: N-terminal GST; dsDNA, one strand shown. In outline:
as §1

Chain of CRX (O43186 whole entry): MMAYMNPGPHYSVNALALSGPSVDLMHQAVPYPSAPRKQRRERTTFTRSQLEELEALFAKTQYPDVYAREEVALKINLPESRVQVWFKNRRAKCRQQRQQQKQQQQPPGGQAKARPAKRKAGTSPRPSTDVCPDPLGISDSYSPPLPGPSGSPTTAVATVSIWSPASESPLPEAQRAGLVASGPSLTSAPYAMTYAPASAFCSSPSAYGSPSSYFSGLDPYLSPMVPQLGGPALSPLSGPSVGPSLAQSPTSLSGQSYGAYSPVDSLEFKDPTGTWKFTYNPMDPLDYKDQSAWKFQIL
Chain of ETV6 (P41212 whole entry): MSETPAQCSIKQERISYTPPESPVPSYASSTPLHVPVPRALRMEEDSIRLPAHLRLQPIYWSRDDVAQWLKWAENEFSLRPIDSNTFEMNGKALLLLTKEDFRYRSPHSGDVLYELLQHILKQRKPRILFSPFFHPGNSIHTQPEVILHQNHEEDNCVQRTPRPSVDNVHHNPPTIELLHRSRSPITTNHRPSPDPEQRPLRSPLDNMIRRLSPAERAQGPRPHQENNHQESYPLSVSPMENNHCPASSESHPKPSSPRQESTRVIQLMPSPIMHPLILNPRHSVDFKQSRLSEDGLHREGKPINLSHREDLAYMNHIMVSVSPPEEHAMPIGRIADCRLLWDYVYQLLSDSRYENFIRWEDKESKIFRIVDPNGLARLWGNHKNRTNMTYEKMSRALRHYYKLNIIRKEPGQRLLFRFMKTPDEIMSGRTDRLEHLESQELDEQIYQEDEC
Chain of ETV5 (P41161 whole entry): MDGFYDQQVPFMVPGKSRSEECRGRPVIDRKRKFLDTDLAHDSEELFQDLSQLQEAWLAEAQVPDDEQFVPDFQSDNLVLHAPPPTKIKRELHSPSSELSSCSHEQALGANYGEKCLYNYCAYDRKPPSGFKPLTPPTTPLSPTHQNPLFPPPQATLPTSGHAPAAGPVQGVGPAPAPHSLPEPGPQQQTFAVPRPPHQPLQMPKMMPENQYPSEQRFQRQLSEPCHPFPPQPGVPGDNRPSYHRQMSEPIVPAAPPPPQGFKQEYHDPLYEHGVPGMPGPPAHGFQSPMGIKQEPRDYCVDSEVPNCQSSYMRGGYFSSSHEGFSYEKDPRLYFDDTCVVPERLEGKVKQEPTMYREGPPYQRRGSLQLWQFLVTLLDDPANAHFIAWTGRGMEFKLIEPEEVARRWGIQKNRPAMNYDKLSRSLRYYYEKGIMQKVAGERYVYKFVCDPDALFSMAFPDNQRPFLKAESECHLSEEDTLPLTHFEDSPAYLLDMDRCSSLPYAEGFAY
Chain of HSF1 (Q00613 whole entry): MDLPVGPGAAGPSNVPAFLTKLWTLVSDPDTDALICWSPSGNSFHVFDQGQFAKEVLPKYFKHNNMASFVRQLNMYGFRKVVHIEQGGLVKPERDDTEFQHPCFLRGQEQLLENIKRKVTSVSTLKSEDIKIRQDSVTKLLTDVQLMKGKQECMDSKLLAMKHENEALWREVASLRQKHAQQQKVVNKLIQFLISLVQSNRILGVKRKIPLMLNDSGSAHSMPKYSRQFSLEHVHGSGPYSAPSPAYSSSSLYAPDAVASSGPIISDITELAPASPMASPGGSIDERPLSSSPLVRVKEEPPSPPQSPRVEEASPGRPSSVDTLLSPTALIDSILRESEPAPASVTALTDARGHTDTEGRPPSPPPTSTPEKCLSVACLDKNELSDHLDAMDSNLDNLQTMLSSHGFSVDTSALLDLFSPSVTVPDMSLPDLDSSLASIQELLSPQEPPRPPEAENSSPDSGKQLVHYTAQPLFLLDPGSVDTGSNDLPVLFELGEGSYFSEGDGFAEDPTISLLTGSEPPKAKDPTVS
Chain of ETV1 (P50549 whole entry): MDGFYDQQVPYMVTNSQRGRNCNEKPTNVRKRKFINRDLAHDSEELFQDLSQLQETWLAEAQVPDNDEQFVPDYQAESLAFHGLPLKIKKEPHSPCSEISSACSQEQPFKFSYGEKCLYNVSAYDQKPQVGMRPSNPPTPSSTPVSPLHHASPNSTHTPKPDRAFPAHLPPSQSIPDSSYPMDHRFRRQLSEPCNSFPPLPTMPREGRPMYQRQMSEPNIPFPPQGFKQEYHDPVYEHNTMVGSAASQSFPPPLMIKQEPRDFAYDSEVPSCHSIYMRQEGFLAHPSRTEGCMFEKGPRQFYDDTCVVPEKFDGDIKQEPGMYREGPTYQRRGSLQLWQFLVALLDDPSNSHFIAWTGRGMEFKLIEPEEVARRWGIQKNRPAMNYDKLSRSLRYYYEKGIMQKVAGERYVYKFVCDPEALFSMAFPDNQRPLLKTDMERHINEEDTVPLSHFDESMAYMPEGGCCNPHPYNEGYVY
Chain of ELF4 (Q99607 whole entry): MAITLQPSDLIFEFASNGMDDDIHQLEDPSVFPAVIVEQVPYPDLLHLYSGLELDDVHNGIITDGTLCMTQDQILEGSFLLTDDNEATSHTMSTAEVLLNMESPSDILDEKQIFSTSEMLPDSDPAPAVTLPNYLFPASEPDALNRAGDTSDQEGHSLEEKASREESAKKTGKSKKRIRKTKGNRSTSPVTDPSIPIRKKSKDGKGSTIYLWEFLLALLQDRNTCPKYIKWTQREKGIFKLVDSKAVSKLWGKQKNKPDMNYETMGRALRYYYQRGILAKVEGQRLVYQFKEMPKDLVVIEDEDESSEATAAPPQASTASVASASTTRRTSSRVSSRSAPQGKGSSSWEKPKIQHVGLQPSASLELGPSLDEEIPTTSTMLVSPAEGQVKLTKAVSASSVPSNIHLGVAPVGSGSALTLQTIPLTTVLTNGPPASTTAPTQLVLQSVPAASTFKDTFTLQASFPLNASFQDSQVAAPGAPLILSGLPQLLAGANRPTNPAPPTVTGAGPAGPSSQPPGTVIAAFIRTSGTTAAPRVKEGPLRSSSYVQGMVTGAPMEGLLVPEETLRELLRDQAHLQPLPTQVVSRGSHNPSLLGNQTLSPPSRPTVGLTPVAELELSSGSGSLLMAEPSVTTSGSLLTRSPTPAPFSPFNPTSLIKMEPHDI

For the sequence CATTTT, the binding signal in [1] is 1.19 fold enrichment (6-mer frequency, TF over GST control); in test [2] it was 1.23 fold enrichment (6-mer frequency, TF over GST control); in test [3], 1.19 fold enrichment (6-mer frequency, TF over GST control); in test [4] it was 1.18 fold enrichment (6-mer frequency, TF over GST control); in test [5], 1.32 fold enrichment (6-mer frequency, TF over GST control); in test [6], 1.32 fold enrichment (6-mer frequency, TF over GST control). Also, the binding signal was 1.35 fold enrichment (6-mer frequency, TF over GST control) in test [7]; 1.21 fold enrichment (6-mer frequency, TF over GST control) in test [8]; 1.04 fold enrichment (6-mer frequency, TF over GST control) in test [9]; 1.24 fold enrichment (6-mer frequency, TF over GST control) in [10]; 1.22 fold enrichment (6-mer frequency, TF over GST control) in test [11]; 1.24 fold enrichment (6-mer frequency, TF over GST control) in test [12]. The binding signal in test [13] is 1.1 fold enrichment (6-mer frequency, TF over GST control); in [14], 1.06 fold enrichment (6-mer frequency, TF over GST control); in [15], 1.2 fold enrichment (6-mer frequency, TF over GST control); in test [16], 1.22 fold enrichment (6-mer frequency, TF over GST control); in [17], 1.18 fold enrichment (6-mer frequency, TF over GST control); in test [18] it was 1.28 fold enrichment (6-mer frequency, TF over GST control).

For the origin of these results see paper PMC7862700, “An all-to-all approach to the identification of sequence-specific readers for epigenetic DNA modifications on cytosine”.
